According to PubChem BioAssay AID504866 (Johns Hopkins Ion Channel Center, 2011):
The source made the active and inactive calls.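 How the source made its calls: active means compound cutting the TRPC4 channel signal by more than 30% at some tested dose, with a fitted dose response curve; inactive means no inhibition at any dose, or no curve fitted.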

target: Short transient receptor potential channel 4 (Mus musculus) (UniProt Q9QUQ5); experiment: mouse TRPC4 blockers, membrane potential readout – cell-based, HEK293 TRPC4/mu-opioid, concentration-response, set 2, selectivity assay for TRPC6 selective inhibitor project, SAR follow-up (AID 504866); details: DAMGO, membrane potential dye; series mostly up to 20 µM
Sequence (Q9QUQ5 whole entry, looked up): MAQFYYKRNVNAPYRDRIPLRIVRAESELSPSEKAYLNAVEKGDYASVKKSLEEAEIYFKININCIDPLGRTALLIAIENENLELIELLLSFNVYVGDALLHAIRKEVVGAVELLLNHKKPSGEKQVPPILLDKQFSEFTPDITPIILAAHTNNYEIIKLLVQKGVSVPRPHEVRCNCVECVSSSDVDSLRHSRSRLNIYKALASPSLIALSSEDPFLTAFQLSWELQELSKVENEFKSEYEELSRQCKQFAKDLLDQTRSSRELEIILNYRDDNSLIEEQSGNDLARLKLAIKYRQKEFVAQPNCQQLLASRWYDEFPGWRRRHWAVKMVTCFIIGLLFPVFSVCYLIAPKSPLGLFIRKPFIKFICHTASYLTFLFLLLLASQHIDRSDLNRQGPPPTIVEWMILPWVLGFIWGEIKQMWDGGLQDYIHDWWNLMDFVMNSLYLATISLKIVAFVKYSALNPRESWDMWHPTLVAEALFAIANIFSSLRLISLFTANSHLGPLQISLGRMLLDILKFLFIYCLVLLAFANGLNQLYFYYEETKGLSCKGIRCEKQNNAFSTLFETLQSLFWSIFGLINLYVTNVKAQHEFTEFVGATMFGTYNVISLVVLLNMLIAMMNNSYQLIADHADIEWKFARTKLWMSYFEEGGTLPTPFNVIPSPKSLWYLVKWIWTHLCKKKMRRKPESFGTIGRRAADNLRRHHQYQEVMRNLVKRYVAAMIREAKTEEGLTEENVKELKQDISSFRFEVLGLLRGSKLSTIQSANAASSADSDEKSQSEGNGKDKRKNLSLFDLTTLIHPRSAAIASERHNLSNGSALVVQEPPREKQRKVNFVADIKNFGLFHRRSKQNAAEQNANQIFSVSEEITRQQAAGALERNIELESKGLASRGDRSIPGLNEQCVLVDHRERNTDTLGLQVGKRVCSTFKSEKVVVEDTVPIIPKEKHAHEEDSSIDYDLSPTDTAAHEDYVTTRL

outcome, inactive:
Clc1ccc(SCc2cc(N3CCCCC3)nc(-c3ccccn3)n2)cc1
Cc1cccc(CN2CCN(Cc3ccc4nsnc4c3)CC2CCO)n1 (stereo unspecified)
Cc1ccc(C)c(N2CCN(C(=O)c3ccc4nsnc4c3)CC2)c1
O=S(=O)(Cc1cc(N2CCOCC2)nc(-c2ccccn2)n1)c1ccccc1
OCCC1CN(Cc2ccc3nsnc3c2)CCN1CCCc1ccccc1 (stereo unspecified)
CSCc1cc(N2CCOCC2)nc(-c2ccccn2)n1
CC(C)CN1CCN(Cc2ccc3nsnc3c2)CC1CCO (stereo unspecified)
OCCC1CN(Cc2ccc3nsnc3c2)CCN1C1CCCC1 (stereo unspecified)
CN1CCC(N2CCN(Cc3ccc4nsnc4c3)CC2CCO)CC1 (stereo unspecified)
CC(C)CCN1CCN(Cc2ccc3nsnc3c2)CC1CCO (stereo unspecified)
Cc1ccccc1CN1CCN(Cc2ccc3nsnc3c2)CC1CCO (stereo unspecified)
CC(C)N1CCC(N2CCN(Cc3ccc4nsnc4c3)CC2CCO)CC1 (stereo unspecified)
CC(C)N1CCN(Cc2ccc3nsnc3c2)CC1CCO (stereo unspecified)
O=S(=O)(Cc1cc(N2CCN(c3ccccc3)CC2)nc(-c2ccccn2)n1)c1ccccc1
CSCc1cc(N(C)c2ccccc2)nc(-c2ccccn2)n1
CN1CCN(Cc2ccc3nsnc3c2)CC1CCO (stereo unspecified)
